From PubChem BioAssay AID1851 (National Center for Advancing Translational Sciences (NCATS), 2009)
Values joined by “and” are separate entries in the source; they are usually repeats but may differ in a detail not shown here. Identical values can stand only once. The whole screen tested about 16,000 compounds, of which about 5,700 (36%) were called active. About 24% were inconclusive and are not listed. Some of the results follow. A number with no mark means an inactive call. Calls come from the whole dose curve; as a rule, active = well fitted curve in the direction sought with a large enough effect; inconclusive = small, poorly fitted or top-dose-only effect, or effect the other way; inactive = no such curve, though single readings can be large or run the other way.

Molecular target: Cytochrome P450 1A2 (Homo sapiens) (UniProt P05177)
Sequence (P05177 whole entry, looked up): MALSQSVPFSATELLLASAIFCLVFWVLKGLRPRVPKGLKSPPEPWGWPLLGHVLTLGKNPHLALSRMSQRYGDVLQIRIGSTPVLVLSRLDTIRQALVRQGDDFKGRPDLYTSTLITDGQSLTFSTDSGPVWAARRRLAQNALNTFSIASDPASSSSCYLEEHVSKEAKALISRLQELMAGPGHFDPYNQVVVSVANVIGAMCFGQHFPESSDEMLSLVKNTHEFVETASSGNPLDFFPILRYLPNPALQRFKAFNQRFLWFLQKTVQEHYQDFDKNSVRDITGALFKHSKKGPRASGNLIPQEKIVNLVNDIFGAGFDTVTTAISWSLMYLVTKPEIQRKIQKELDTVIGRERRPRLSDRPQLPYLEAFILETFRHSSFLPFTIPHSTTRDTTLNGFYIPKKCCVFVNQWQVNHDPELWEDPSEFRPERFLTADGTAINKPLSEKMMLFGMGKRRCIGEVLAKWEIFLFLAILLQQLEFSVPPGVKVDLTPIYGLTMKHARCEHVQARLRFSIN
Assay: Cytochrome panel assay with activity outcomes
Conditions: recombinant CYP, pro-luciferin dealkylation, luminescence, p450-cyp1a2; series mostly up to 57.1 µM; activity, negative = inhibition: at the top concentration
% is set by controls: 0 for no effect and ±100 for the full control effect.

Row | SMILES | activity, negative = inhibition | AC50
1 | O=C(NNC(=O)c1cc2cc3ccccc3nc2s1)c1cccc(Cl)c1 | -25.7% | –
2 | Cc1ccccc1CS(=O)(=O)CCC(=O)NCCCN1CCN(c2ccccc2F)CC1 | -19.6% | –
3 | C=CCCCCCCCCC(=O)Nc1c[nH]c(=O)[nH]c1=O | -29.9% | –
4 | O=C(c1cc(O)c(O)c([N+](=O)[O-])c1)c1ccccc1F | -20.4% | –
5 | N#Cc1cc(N)ccc1Sc1ccc(Cl)cc1 | – | 1.78 µM (active)
6 | FC(F)(F)c1nc(SCc2ccc(Cl)cc2)n[nH]1 | -18.8% [at 2.29 µM] | –
7 | Cc1ccc(S(=O)(=O)CCCS(=O)(=O)c2ccc(C)cc2)cc1 | -24.4% | –
8 | O=c1c(-c2ccc(F)c(F)c2)nc2cncnc2n1Cc1ccccc1Cl | – | 5.01 µM (active)
9 | CN(C)c1ncc2nc(-c3ccc(Cl)cc3)c(=O)n(Cc3ccc(F)cc3)c2n1 | – | 5.01 µM (active)
10 | CO[C@@]12C[C@@H](COC(=O)c3cncc(Br)c3)CN(C)[C@H]1Cc1cn(C)c3cccc2c13 | – | 5.01 µM (active)
11 | CC(C)[C@@H](OCc1ccccc1)[C@H](C)/C=N\O[C@@H](C)c1cn([C@H](CO)Cc2ccccc2)nn1 | -2.54% [at 11.4 µM] and -7.97% [at 11.4 µM] | –
12 | CCSc1ncc(/C=N/Nc2ccc(F)cc2)n1C | – | 2.82 µM (active)
13 | O=c1c2cc(Br)ccc2[nH]c(=S)n1Cc1cccnc1 | – | 0.251 µM (active)
14 | O=C(O)[C@H](Cc1cc(I)c(O)c(I)c1)C1CCCCC1 | -8.77% [at 2.29 µM] | –
15 | Cc1ccc(S(=O)(=O)N[C@H]2COC(=O)C/C=C\[C@@H](C)COC(=O)C/C=C\[C@@H]2C)cc1 | 0.253% [at 11.4 µM] and 8.99% [at 11.4 µM] | –
16 | N[C@H](C(=O)O)c1ccc(C(=O)O)c(O)c1 | -0.752% | –
17 | CSc1ccc(CNc2ccc(C)c(C)c2)cc1 | – | 0.891 µM (active)
18 | c1ccc2c(c1)nnn2CN1CCOCC1 | -8.08% [at 11.4 µM] | –
19 | CCCCc1cc2ccccc2c(OCCN(C)C)n1 | – | 0.0794 µM (active)
20 | COC(=O)[C@@H]1CC[C@H](C)[C@@H](c2ccc(C)cc2)N1C(=O)c1ccc(/C=N\O[C@@H]2O[C@H](COC(C)=O)[C@H](OC(C)=O)[C@H](OC(C)=O)[C@H]2OC(C)=O)cc1 | -1.33% [at 11.4 µM] | –
21 | CCCC[C@@H]1C[C@H]1C(NC(=O)Cc1ccccc1)c1ccc(-c2ccccc2)cc1 (some centres not stated) | -13% | –
22 | COc1ccc(C[C@H](N)C(=O)N[C@@H]2[C@H](O)[C@H](n3cnc4c(N(C)C)ncnc43)O[C@@H]2CO)cc1 | -12% [at 25.6 µM] | –
23 | Fc1ccc(-c2cnc(-c3cccs3)o2)cc1 | – | 2.82 µM (active)
24 | COc1ccc2c(c1)nc(SCC(=O)c1ccc(Br)s1)n2C | – | 7.94 µM (active)

Row | SMILES | activity, negative = inhibition | AC50
25 | CC(=O)Nc1cccc(C(=O)OCc2ccc(C(=O)Oc3ccc(Cl)cc3)cc2)c1 | -6.94% | –
26 | CN(C)CC(CN(C)C)c1ccccn1 | -16.5% [at 11.4 µM] | –
27 | CC(C)C(=O)Nc1ccc(C(=O)NNC(=O)C(c2ccccc2)c2ccccc2)cc1 | -16.1% | –
28 | COC(=O)c1sc2ncccc2c1OCc1c(Cl)cccc1Cl | – | 0.158 µM (active)
29 | CN1CCN(c2ncc3nc(-c4ccccc4)c(=O)n(Cc4ccc(F)cc4)c3n2)CC1 | -20% | –
30 | COc1ccc(O)c(/C=N/NC(=O)CSc2nnc(C)n2-c2ccccc2)c1 | -4.22% | –
31 | O=C1CCN(S(=O)(=O)c2ccccc2)N1 | -16.4% | –
32 | COc1ncc2ncc(=O)n(Cc3cccs3)c2n1 | – | 10 µM (active)
33 | CCCc1cc(C(=O)Cc2nc3ccccc3s2)c(O)cc1O | – | 2.24 µM (active)
34 | Cc1nc(-c2cccnc2)sc1C(=O)Nc1ccc(F)cc1F | – | 4.47 µM (active)
35 | CCC(C)NS(=O)(=O)c1ccc(OCC(=O)NCC2CCCO2)cc1 (configuration not stated) | 18.2% | –
36 | Cc1cc(C)n2nc(SCN3C(=O)c4ccccc4C3=O)nc2n1 | 18.7% [at 11.4 µM] | –
37 | COc1ccc(/C=C/C(=O)Oc2cccc(/C=N/NC(=O)COc3c(C)cccc3C)c2)cc1 | -9.66% | –
38 | CNc1ccnc(-c2ccccc2OC)n1 | – | 5.01 µM (active)
39 | Cc1noc(C)c1-c1ccc2ncnc(N3CCOCC3)c2c1 | – | 12.6 µM (active)
40 | CCCc1cc(=O)oc2cc(OCc3nn[nH]n3)ccc12 | – | 12.6 µM (active)
41 | CN(C)Cc1ccccc1-c1cc(NCc2ccccc2)ncn1 | -21% | –
42 | CN(C)S(=O)(=O)c1cc([N+](=O)[O-])ccc1N1CCCCCC1 | – | 14.1 µM (active)
43 | Cc1ccc(-c2[nH]n3c(=O)c4c(nc3c2C)CCCC4)cc1 | – | 2.51 µM (active)
44 | Cn1c(=O)c2c(-c3cccc(F)c3)c3c(nc2n(C)c1=O)-c1ccccc1C3O (configuration not stated) | – | inactive
45 | COC(=O)[C@@]1(Cc2ccc(OC)cc2)[C@@H]2C(=CC(=O)[C@H]2CC(=O)C(=O)N(C)C)CN1C(=O)c1ccccc1 | 1.41% | –
46 | COc1ccc(Cl)cc1N=Nc1ncc[nH]1 | – | 0.631 µM (active)
47 | CCOC(=O)C1CCN(c2c(NCc3ccc(C(=O)NCCC(C)C)cc3)c(=O)c2=O)CC1 | -20.9% | –
